Measured values: PubChem BioAssay (NCI)
Compounds without any hit were thinned out: in the full panel of roughly 79,000, 15% have a hit. Active and inactive are the calls of the source. No stated cut-off is given here; in the data, active means growth inhibition above about 70%; inactive means the rest.

Columns and labels:
[1] = NCI Yeast Anticancer Drug Screen. Data for the mec2-1 strain (AID 157); details: S. cerevisiae mec2-1 strain, stronger effect = higher value
Procedure, shortened: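 Vehicle-treated cultures served as reference for growth inhibition of compound-exposed mec2-1 yeast.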

[2] = NCI Yeast Anticancer Drug Screen. Data for the rad14 strain (AID 159);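 further: 0% = growth of vehicle-treated control cultures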; details: S. cerevisiae rad14 strain growth inhibition, stronger effect = higher value
Procedure, shortened: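 Compound-treated yeast with a defined DNA-repair lesion; growth inhibition normalised to vehicle-treated cultures.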

[3] = NCI Yeast Anticancer Drug Screen. Data for the CLN2oe strain (AID 163);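 further: 0% = growth of vehicle-only control cultures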; details: S. cerevisiae CLN2oe strain, stronger effect = higher value
Procedure, shortened: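 Inhibition relative to vehicle-treated yeast is reported. Cells: strain with genetic alteration in cell-cycle control, grown with compound.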

[4] = NCI Yeast Anticancer Drug Screen. Data for the cln2 rad14 strain (AID 165);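 further: 0% = growth equal to vehicle treated cultures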; details: S. cerevisiae cln2 rad14 strain, stronger effect = higher value
Procedure, shortened: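 Each compound was tested on cln2 rad14 yeast. Inhibition of growth was calculated against vehicle-exposed controls.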

[5] = NCI Yeast Anticancer Drug Screen. Data for the bub3 strain (AID 167); details: S. cerevisiae bub3 mutant strain, stronger effect = higher value
Procedure, shortened: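 Growth of a checkpoint-deficient yeast mutant is measured after compound exposure. Values represent inhibition relative to vehicle.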

[6] = NCI Yeast Anticancer Drug Screen. Data for the wt2 strain (AID 169);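 further: 0% = growth of vehicle-treated yeast cultures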; details: S. cerevisiae wt2 strain growth inhibition, stronger effect = higher value
Procedure, shortened: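 Inhibition of yeast growth was determined after compound treatment, normalised to controls receiving only vehicle.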

[7] = NCI Yeast Anticancer Drug Screen. Data for the mlh1 strain (AID 171);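 further: 0% = growth of vehicle-treated control cultures of the same strain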; details: S. cerevisiae mlh1 strain growth inhibition, stronger effect = higher value
Procedure, shortened: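 Vehicle-normalised growth inhibition of a repair- or checkpoint-altered yeast strain following compound treatment.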

[8] = NCI Yeast Anticancer Drug Screen. Data for the sgs1 strain (AID 173);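 further: 0% = growth of vehicle-only control cultures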; details: S. cerevisiae sgs1 mutant, stronger effect = higher value
Procedure, shortened: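 Screen format: yeast with repair or checkpoint alterations, compound exposure, growth read relative to vehicle.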

[9] = NCI Yeast Anticancer Drug Screen. Data for the rad18 strain (AID 177); details: S. cerevisiae rad18 mutant growth inhibition, stronger effect = higher value
Procedure, shortened: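 Test articles were incubated with altered yeast defective in DNA damage repair. Results are given as inhibition of growth versus vehicle.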

[10] = NCI Yeast Anticancer Drug Screen. Data for the rad52 strain (AID 147);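 further: 0% = growth of vehicle-treated control cultures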; details: S. cerevisiae rad52 mutant growth inhibition, stronger effect = higher value
Procedure, shortened: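 Vehicle-treated cultures served as the reference for growth inhibition of compound-exposed yeast bearing a DNA repair mutation.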

[11] = NCI Yeast Anticancer Drug Screen. Data for the wt1 strain (AID 149);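 further: 0% = growth of vehicle-treated wt1 cultures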; details: S. cerevisiae wt1 strain (SPY 50644) growth inhibition, stronger effect = higher value
Procedure, shortened: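 Readout: yeast growth inhibition, normalised to vehicle controls, in the wt1 strain exposed to test compounds.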

[12] = NCI Yeast Anticancer Drug Screen. Data for the rad50EPP+ strain (AID 151);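 further: 0% = growth of vehicle-treated control cultures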; details: S. cerevisiae rad50 mutant strain, stronger effect = higher value
Procedure, shortened: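 In this screen, rad50EPP+ yeast were exposed to compounds. Growth inhibition was scored against vehicle-treated controls.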

[13] = NCI Yeast Anticancer Drug Screen. Data for the mgt1 strain (AID 153); details: S. cerevisiae mgt1 mutant growth inhibition, stronger effect = higher value
Procedure, shortened: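 mgt1 strain exposed; growth vs vehicle control recorded as inhibition.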

[14] = NCI Yeast Anticancer Drug Screen. Data for the rad50 strain (AID 155);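 further: 0% = growth of vehicle-only cultures of the same strain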; details: S. cerevisiae rad50 strain growth inhibition, stronger effect = higher value
Procedure, shortened: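 Compounds were tested on a yeast strain with an engineered DNA damage repair alteration; the reported value is growth inhibition normalised to vehicle treatment.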

[15] = NCI Yeast Anticancer Drug Screen. Data for the sgs1 mgt1 strain (AID 161);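 further: 0% = growth of cultures given vehicle only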; details: S. cerevisiae sgs1 mgt1 strain, stronger effect = higher value
Procedure, shortened: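 Test agents were incubated with a DNA-repair-mutant yeast strain. Growth was then read and compared against vehicle-treated controls.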

[16] = NCI Yeast Anticancer Drug Screen. Data for the mlh1 rad18 strain (AID 175); details: S. cerevisiae mlh1 rad18 strain growth inhibition, stronger effect = higher value
Procedure, shortened: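 Vehicle-treated cultures served as the reference for growth inhibition in a yeast strain carrying DNA damage repair alterations exposed to each compound.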

[17] = at 5.0 µM (retest, dose inferred, filed as 0.5)
[18] = at 50.0 µM (retest, dose inferred, filed as 5.0)

Measured: growth inhibition

O=C(CCCN1CCC(Nc2ccc(F)cc2)(c2nnnn2C2CCCCC2)CC1)c1ccc(F)cc1
active: [1]; at 100.0 µM 99% | [2]; at 100.0 µM 85% | [3]; at 100.0 µM 99% | [5]; [18] 80% | [5]; at 100.0 µM 99% | [6]; at 100.0 µM 99% | [7]; at 100.0 µM 98% | [8]; at 100.0 µM 98% | [9]; at 100.0 µM 99%
inactive: [1]; [17] 3% | [1]; at 11.0 µM -17% | [1]; at 33.0 µM -5% | [1]; [18] 12% | [1]; at 50.0 µM 27.1% | [2]; at 1.2 µM -5% | [2]; at 3.7 µM -8% | [2]; at 11.0 µM -10% | [2]; at 33.0 µM 9% | [3]; at 1.2 µM -8% | [3]; at 3.7 µM -10% | [3]; at 11.0 µM -7% | [3]; at 33.0 µM 31% | [4]; [17] 65% | [4]; [18] 50% | [4]; at 50.0 µM 35.7% | [5]; at 1.2 µM -2% | [5]; at 3.7 µM -4% | [5]; [17] -13% | [5]; at 11.0 µM -6% | [5]; at 33.0 µM 22% | [5]; at 50.0 µM 32.9% | [6]; at 1.2 µM -6% | [6]; at 3.7 µM -6% | [6]; at 11.0 µM -9% | [6]; at 33.0 µM -1% | [7]; at 1.2 µM -3% | [7]; at 3.7 µM -6% | [7]; at 11.0 µM -8% | [7]; at 33.0 µM -6% | [8]; at 1.2 µM -1% | [8]; at 3.7 µM -1% | [8]; at 11.0 µM -4% | [8]; at 33.0 µM 7% | [9]; at 1.2 µM 3% | [9]; at 3.7 µM 0% | [9]; at 11.0 µM 14% | [9]; at 33.0 µM 17%

CC(C)C(=O)CC(Sc1ccc(N)cc1)c1ccccc1 (stereo not drawn)
inactive: [10]; at 1.2 µM 2% | [10]; at 3.7 µM 8% | [10]; at 11.0 µM 23% | [10]; at 33.0 µM 47% | [11]; at 1.2 µM -4% | [11]; at 3.7 µM -4% | [11]; at 11.0 µM -1% | [11]; at 33.0 µM 10% | [11]; at 100.0 µM 18% | [12]; at 1.2 µM -5% | [12]; at 3.7 µM -4% | [12]; at 11.0 µM 1% | [12]; at 33.0 µM 6% | [12]; at 100.0 µM 8% | [13]; at 1.2 µM -2% | [13]; at 3.7 µM -5% | [13]; at 11.0 µM 27% | [13]; at 33.0 µM 32% | [13]; at 100.0 µM 58% | [14]; at 1.2 µM -1% | [14]; at 3.7 µM 1% | [14]; [17] -22% | [14]; at 11.0 µM -19% | [14]; at 33.0 µM 24% | [14]; at 50.0 µM 55.6% | [14]; at 100.0 µM 42% | [1]; at 1.2 µM 1% | [1]; at 3.7 µM -2% | [1]; [17] -2% | [1]; at 11.0 µM 10% | [1]; at 33.0 µM 27% | [1]; at 50.0 µM 36.5% | [1]; at 100.0 µM 40% | [2]; at 1.2 µM 1% | [2]; at 3.7 µM 2% | [2]; at 11.0 µM 6% | [2]; at 33.0 µM 25% | [2]; at 100.0 µM 46% | [15]; [17] -26% | [15]; at 50.0 µM 53% | [4]; [17] -3% | [4]; [18] 57% | [4]; at 50.0 µM 27.8% | [6]; at 1.2 µM -2% | [6]; at 3.7 µM -2% | [6]; at 11.0 µM 10% | [6]; at 33.0 µM 47% | [6]; at 100.0 µM 57% | [7]; at 1.2 µM 1% | [7]; at 3.7 µM -2% | [7]; at 11.0 µM 7% | [7]; at 33.0 µM 30% | [7]; at 100.0 µM 48% | [8]; at 1.2 µM 0% | [8]; at 3.7 µM 4% | [8]; at 11.0 µM 22% | [8]; at 33.0 µM 62% | [16]; [17] -19% | [16]; at 50.0 µM 42.5% | [9]; at 1.2 µM -8% | [9]; at 3.7 µM -2% | [9]; at 11.0 µM 12% | [9]; at 33.0 µM 30% | [9]; at 100.0 µM 52%
active: [10]; at 100.0 µM 83% | [14]; [18] 77% | [1]; [18] 88% | [15]; [18] 87% | [5]; at 1.2 µM 87% | [5]; at 3.7 µM 89% | [5]; [17] 89% | [5]; at 11.0 µM 90% | [5]; at 33.0 µM 91% | [5]; [18] 98% | [5]; at 50.0 µM 85.1% | [5]; at 100.0 µM 92% | [8]; at 100.0 µM 79% | [16]; [18] 85%

O=C(O)C(=Cc1ccc(-c2ccccc2)cc1)C(=O)O
inactive: [10]; at 1.2 µM 6% | [10]; at 3.7 µM 10% | [10]; at 11.0 µM 24% | [10]; at 33.0 µM 50% | [11]; at 1.2 µM 2% | [11]; at 3.7 µM 4% | [11]; at 11.0 µM 16% | [11]; at 33.0 µM 55% | [12]; at 1.2 µM -1% | [12]; at 3.7 µM -1% | [12]; at 11.0 µM -1% | [12]; at 33.0 µM 6% | [12]; at 100.0 µM 25% | [13]; at 1.2 µM 2% | [13]; at 3.7 µM 4% | [13]; at 11.0 µM 22% | [13]; at 33.0 µM 58% | [14]; at 1.2 µM 0% | [14]; at 3.7 µM -5% | [14]; [17] 2% | [14]; at 11.0 µM 11% | [14]; at 33.0 µM 54% | [14]; [18] 23% | [14]; at 50.0 µM 60.1% | [1]; at 1.2 µM 4% | [1]; at 3.7 µM 7% | [1]; [17] -7% | [1]; at 11.0 µM 30% | [1]; at 33.0 µM 60% | [1]; [18] 63% | [1]; at 50.0 µM 46.5% | [15]; [17] 4% | [15]; [18] 24% | [15]; at 50.0 µM 31.5% | [3]; at 1.2 µM 5% | [3]; at 3.7 µM 7% | [3]; at 11.0 µM 22% | [3]; at 33.0 µM 56% | [4]; [17] 46% | [4]; [18] 27% | [4]; at 50.0 µM 23.7% | [5]; at 1.2 µM 1% | [5]; at 3.7 µM 1% | [5]; [17] -10% | [5]; at 11.0 µM 24% | [5]; [18] 43% | [6]; at 1.2 µM 0% | [6]; at 3.7 µM 3% | [6]; at 11.0 µM 17% | [6]; at 33.0 µM 61% | [7]; at 1.2 µM 3% | [7]; at 3.7 µM 5% | [7]; at 11.0 µM 23% | [7]; at 33.0 µM 69% | [8]; at 1.2 µM 3% | [8]; at 3.7 µM 7% | [8]; at 11.0 µM 26% | [16]; [17] -2% | [16]; [18] 19% | [9]; at 1.2 µM 3% | [9]; at 3.7 µM 7% | [9]; at 11.0 µM 20%
active: [10]; at 100.0 µM 87% | [11]; at 100.0 µM 88% | [13]; at 100.0 µM 90% | [14]; at 100.0 µM 88% | [1]; at 100.0 µM 92% | [3]; at 100.0 µM 88% | [5]; at 33.0 µM 72% | [5]; at 50.0 µM 71.8% | [5]; at 100.0 µM 93% | [6]; at 100.0 µM 89% | [7]; at 100.0 µM 94% | [8]; at 33.0 µM 72% | [8]; at 100.0 µM 92% | [16]; at 50.0 µM 70.9% | [9]; at 33.0 µM 70% | [9]; at 100.0 µM 91%
